Assay results from the supplement of paper PMC10849652.
Of roughly 7,900 targets only a part is listed; those with a hit were picked by preference. About 0.6% of all pairs of compound and target were hits. Values without a mark were called inactive.

Legend:
Test in all cases: log2 fold change, soluble protein after heating vs DMSO (PISA); higher = thermal stabilisation; K562 cells, 10 uM, 30 min; active = over 0.2 and 3.5 SD of the protein, either way, in both replicates (recomputed)
[1] = compound: CS(=O)(=O)c1ccc(-c2cnc(N)c(C(=O)Nc3ccccc3)n2)cc1
Procedure, shortened: (§1)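 Soluble protein was quantified by TMTpro 16plex LC-MS/MS after channel sums were equalised. It was obtained as the supernatant after 21,000xg for 90 min from pooled aliquots of K562 cells (2×10^6 cells/mL, 10 μM compound, 30 min) heated for 3 min across 48°C-58°C and extracted in PBS with 0.5% NP-40 at 4°C. Thermal stability values are relative to control samples and come from duplicates. They are given as log2 fold changes.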

crizotinib = compound: C[C@@H](Oc1cc(-c2cnn(C3CCNCC3)c2)cnc1N)c1c(Cl)ccc(F)c1Cl [crizotinib]
Procedure, shortened: as §1

[2] = compound: C[C@@H]1COCCN1C2=NC(=NC(=C2)C3(CC3)S(=O)(=O)C)C4=C5C=CNC5=CC=C4
Procedure, shortened: as §1

[3] = compound: C[C@H](C1=CC=C(C=C1)C(=O)NC2=C3C=CNC3=NC=C2)N
Procedure, shortened: as §1

duvelisib = compound: C[C@H](Nc1ncnc2nc[nH]c12)c1cc2cccc(Cl)c2c(=O)n1-c1ccccc1 [duvelisib]
Procedure, shortened: as §1

gandotinib = compound: Cc1cc(Nc2cc(CN3CCOCC3)c3nc(C)c(Cc4ccc(Cl)cc4F)n3n2)n[nH]1 [gandotinib]
Procedure, shortened: as §1

tozasertib = compound: Cc1cc(Nc2cc(N3CCN(C)CC3)nc(Sc3ccc(NC(=O)C4CC4)cc3)n2)n[nH]1 [tozasertib]
Procedure, shortened: as §1

[4] = compound: Cc1cc(SCc2sc(-c3ccc(C(F)(F)F)cc3)nc2C)ccc1OCC(=O)O
Procedure, shortened: as §1

doramapimod = compound: Cc1ccc(-n2nc(C(C)(C)C)cc2NC(=O)Nc2ccc(OCCN3CCOCC3)c3ccccc23)cc1 [doramapimod]
Procedure, shortened: as §1

ispinesib = compound: Cc1ccc(C(=O)N(CCCN)[C@@H](c2nc3cc(Cl)ccc3c(=O)n2Cc2ccccc2)C(C)C)cc1 [ispinesib]
Procedure, shortened: as §1

bafetinib = compound: Cc1ccc(NC(=O)c2ccc(CN3CC[C@H](N(C)C)C3)c(C(F)(F)F)c2)cc1Nc1nccc(-c2cncnc2)n1 [bafetinib]
Procedure, shortened: as §1

[5] = compound: Cc1cccc(CC(=O)N2CCc3c2ccc(-c2cn(C)c4ncnc(N)c24)c3F)n1
Procedure, shortened: as §1

nilotinib = compound: Cc1cn(-c2cc(NC(=O)c3ccc(C)c(Nc4nccc(-c5cccnc5)n4)c3)cc(C(F)(F)F)c2)cn1 [nilotinib]
Procedure, shortened: as §1

[6] = compound: Cc1nc(Nc2n[nH]c3c2CN(C(=O)N[C@H](CN(C)C)c2ccccc2)C3(C)C)c2sccc2n1
Procedure, shortened: as §1

dasatinib = compound: Cc1nc(Nc2ncc(C(=O)Nc3c(C)cccc3Cl)s2)cc(N2CCN(CCO)CC2)n1 [dasatinib]
Procedure, shortened: as §1

[7] = compound: Cc1ncc(-c2ccnc(Nc3ccc(S(C)(=O)=O)cc3)n2)n1C(C)C
Procedure, shortened: as §1

[8] = compound: Cn1cc(-c2ccc3c(c2)CCN3C(=O)Cc2cccc(C(F)(F)F)c2)c2c(N)ncnc21
Procedure, shortened: as §1

[9] = compound: Cn1cc(-c2ccc3nnc(C(F)(F)c4ccc5ncccc5c4)n3n2)cn1
Procedure, shortened: as §1

tipifarnib = compound: Cn1cncc1[C@@](N)(c1ccc(Cl)cc1)c1ccc2c(c1)c(-c1cccc(Cl)c1)cc(=O)n2C [tipifarnib]
Procedure, shortened: as §1

mubritinib = compound: FC(F)(F)c1ccc(/C=C/c2nc(COc3ccc(CCCCn4ccnn4)cc3)co2)cc1 [mubritinib]
Procedure, shortened: as §1

Sequence of UniProt Q8TC07 (Q8TC07 whole entry, looked up): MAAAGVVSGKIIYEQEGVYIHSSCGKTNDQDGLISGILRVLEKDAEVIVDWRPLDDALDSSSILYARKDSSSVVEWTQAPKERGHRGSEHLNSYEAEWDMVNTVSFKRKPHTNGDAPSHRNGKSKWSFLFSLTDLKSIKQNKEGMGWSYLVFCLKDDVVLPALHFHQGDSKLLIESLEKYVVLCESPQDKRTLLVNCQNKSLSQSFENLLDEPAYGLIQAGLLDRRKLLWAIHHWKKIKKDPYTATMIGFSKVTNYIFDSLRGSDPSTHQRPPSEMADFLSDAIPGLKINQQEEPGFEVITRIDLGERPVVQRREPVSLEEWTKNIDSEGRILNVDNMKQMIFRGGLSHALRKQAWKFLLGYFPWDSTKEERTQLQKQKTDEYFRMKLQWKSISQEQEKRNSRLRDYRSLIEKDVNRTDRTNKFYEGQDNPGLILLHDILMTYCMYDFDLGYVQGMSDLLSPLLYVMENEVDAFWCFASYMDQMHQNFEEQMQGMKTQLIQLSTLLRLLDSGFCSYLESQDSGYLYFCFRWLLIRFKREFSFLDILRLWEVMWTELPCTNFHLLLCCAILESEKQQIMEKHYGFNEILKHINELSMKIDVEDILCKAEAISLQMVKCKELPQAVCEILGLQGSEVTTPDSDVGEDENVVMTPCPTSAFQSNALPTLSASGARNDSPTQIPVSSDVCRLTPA
Sequence of UniProt P30626 (P30626 whole entry, looked up): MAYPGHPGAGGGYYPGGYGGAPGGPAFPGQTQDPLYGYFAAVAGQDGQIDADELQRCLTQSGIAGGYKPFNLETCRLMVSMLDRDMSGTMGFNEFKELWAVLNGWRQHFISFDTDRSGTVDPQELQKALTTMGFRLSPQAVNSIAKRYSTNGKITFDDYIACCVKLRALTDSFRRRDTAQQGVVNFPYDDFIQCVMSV
Sequence of UniProt Q07157 (Q07157 whole entry, looked up): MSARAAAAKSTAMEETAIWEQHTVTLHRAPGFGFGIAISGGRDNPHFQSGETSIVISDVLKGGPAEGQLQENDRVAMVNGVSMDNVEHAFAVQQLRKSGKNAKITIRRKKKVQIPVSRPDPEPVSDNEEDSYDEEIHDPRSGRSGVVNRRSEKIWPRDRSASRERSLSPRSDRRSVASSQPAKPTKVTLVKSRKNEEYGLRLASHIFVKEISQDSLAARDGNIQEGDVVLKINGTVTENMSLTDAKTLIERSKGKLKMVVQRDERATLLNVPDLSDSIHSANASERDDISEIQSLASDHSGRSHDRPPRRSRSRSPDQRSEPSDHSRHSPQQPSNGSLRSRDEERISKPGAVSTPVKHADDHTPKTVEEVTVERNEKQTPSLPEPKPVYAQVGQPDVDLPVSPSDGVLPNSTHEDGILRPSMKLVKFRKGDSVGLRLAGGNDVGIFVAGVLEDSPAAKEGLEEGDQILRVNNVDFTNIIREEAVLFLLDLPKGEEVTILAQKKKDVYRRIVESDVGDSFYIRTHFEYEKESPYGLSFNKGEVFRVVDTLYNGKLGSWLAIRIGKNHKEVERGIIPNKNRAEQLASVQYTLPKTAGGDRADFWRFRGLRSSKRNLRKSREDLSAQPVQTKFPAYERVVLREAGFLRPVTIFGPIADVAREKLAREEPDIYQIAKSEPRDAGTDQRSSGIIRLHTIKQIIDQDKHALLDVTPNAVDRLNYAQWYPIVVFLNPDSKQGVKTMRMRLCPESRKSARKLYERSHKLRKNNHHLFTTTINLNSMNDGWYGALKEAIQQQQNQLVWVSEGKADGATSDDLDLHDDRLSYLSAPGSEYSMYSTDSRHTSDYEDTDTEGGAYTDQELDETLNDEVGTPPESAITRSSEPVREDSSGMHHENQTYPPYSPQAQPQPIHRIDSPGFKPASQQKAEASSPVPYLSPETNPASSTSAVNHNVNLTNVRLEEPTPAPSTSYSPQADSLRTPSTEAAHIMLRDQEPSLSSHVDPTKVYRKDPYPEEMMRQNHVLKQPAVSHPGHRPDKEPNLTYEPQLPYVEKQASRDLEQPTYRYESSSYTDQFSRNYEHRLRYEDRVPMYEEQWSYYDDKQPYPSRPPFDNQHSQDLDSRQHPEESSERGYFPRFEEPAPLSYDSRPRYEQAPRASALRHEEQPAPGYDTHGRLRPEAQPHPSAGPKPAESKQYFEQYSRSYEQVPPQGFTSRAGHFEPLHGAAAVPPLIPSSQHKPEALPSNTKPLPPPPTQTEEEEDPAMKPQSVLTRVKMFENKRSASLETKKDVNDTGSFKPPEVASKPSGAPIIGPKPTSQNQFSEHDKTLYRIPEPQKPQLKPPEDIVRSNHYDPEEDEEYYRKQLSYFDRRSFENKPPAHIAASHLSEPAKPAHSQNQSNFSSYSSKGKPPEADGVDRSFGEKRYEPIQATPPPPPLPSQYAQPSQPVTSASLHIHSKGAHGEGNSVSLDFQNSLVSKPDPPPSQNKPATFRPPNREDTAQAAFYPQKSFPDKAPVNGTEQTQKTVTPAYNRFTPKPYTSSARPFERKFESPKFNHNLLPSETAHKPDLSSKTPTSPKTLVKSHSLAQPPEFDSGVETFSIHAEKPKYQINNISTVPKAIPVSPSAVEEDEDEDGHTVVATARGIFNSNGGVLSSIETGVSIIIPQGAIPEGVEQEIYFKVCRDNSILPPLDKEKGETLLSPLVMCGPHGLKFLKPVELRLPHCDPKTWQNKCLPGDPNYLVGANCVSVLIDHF
Sequence of UniProt Q6XR72 (Q6XR72 whole entry, looked up): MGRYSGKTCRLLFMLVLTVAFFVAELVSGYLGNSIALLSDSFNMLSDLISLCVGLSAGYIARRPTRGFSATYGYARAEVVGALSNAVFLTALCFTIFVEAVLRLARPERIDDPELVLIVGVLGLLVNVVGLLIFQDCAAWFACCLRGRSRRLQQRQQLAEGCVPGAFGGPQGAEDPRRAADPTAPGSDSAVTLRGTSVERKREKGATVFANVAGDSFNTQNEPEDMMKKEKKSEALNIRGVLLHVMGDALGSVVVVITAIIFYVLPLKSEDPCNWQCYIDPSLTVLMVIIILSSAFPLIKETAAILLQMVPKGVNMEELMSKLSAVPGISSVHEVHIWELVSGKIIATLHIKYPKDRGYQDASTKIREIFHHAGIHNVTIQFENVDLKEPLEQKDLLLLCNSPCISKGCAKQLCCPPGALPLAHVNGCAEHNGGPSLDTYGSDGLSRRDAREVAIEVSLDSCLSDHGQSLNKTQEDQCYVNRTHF
Sequence of UniProt A6NHR9 (A6NHR9 whole entry, looked up): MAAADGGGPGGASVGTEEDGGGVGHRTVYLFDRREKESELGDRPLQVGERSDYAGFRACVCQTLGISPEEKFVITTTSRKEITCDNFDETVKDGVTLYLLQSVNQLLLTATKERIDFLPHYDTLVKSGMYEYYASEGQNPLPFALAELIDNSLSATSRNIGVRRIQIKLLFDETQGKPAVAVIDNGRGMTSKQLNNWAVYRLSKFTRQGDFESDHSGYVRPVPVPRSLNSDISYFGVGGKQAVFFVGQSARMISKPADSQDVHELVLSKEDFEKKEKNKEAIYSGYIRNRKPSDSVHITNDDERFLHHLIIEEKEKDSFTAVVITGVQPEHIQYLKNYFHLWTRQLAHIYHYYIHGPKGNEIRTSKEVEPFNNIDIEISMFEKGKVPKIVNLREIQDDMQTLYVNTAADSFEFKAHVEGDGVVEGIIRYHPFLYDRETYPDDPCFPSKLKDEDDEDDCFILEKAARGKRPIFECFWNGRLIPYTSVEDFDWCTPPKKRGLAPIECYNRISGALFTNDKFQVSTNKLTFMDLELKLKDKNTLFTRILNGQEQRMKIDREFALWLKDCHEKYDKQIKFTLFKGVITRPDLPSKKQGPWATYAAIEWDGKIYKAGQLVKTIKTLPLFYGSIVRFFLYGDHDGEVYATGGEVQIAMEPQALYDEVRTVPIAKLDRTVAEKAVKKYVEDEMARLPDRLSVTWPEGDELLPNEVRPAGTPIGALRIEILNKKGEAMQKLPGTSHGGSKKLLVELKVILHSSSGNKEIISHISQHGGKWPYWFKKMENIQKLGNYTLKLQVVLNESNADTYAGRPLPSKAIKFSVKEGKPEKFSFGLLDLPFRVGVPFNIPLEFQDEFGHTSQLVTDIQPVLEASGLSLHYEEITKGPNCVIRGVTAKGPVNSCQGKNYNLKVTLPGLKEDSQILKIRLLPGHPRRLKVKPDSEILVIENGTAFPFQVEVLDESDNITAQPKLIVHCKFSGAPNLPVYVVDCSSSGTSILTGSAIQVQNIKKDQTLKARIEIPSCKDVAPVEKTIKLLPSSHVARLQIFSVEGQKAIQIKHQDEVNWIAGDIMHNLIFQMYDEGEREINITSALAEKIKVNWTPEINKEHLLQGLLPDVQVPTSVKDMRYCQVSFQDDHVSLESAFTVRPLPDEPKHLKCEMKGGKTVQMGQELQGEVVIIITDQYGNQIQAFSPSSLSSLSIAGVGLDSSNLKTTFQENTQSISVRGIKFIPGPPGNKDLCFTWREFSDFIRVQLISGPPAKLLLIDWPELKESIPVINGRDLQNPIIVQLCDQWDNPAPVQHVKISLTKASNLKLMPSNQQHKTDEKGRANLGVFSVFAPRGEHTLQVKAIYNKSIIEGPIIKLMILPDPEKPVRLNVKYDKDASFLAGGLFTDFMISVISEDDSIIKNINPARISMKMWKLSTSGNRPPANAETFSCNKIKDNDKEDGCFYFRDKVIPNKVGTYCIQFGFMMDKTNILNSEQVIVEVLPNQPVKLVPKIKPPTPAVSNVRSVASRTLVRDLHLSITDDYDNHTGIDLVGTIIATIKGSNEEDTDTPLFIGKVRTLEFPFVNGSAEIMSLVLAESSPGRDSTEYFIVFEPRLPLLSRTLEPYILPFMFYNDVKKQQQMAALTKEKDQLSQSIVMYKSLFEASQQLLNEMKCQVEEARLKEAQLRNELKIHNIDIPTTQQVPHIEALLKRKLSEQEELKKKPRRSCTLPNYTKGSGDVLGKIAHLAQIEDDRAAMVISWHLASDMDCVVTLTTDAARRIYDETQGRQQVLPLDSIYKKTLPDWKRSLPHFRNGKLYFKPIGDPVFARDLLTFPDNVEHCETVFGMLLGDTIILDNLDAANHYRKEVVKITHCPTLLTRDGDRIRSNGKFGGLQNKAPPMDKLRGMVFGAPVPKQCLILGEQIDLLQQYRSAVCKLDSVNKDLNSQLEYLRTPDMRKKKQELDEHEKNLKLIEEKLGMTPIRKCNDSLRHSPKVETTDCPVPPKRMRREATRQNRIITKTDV

| Target | log2 fold change [1] | log2 fold change (crizotinib) | log2 fold change [2] | log2 fold change [3] | log2 fold change (duvelisib) | log2 fold change (gandotinib) | log2 fold change (tozasertib) | log2 fold change [4] | log2 fold change (doramapimod) | log2 fold change (ispinesib) | log2 fold change (bafetinib) | log2 fold change [5] | log2 fold change (nilotinib) | log2 fold change [6] | log2 fold change (dasatinib) | log2 fold change [7] | log2 fold change [8] | log2 fold change [9] | log2 fold change (tipifarnib) | log2 fold change (mubritinib) |
| --- | --- | --- | --- | --- | --- | --- | --- | --- | --- | --- | --- | --- | --- | --- | --- | --- | --- | --- | --- | --- |
| SLC30A10 (UniProt Q6XR72) | 0.11 | 0.192 | 0.178 | -0.001 | 0.079 | -0.078 | -0.062 | -0.046 | 0.035 | 0.077 | -0.019 | -0.148 | 0.029 | -0.061 | 0.016 | 0.043 | 0.078 | -0.026 | 0.067 | -0.007 |
| SMCHD1 (UniProt A6NHR9) | -0.019 | -0.065 | -0.041 | -0.104 | 0 | 0.064 | 0.007 | 0.104 | 0.059 | -0.149 | 0.306 | 0 | 0.037 | -0.011 | -0.319 | -0.044 | -0.061 | -0.084 | -0.003 | -0.136 |
| TBC1D15 isoform 3 (UniProt Q8TC07) | -0.012 | -0.275 | -0.032 | 0.036 | -0.031 | -0.191 | 0.061 | 0.064 | 0.017 | -0.154 | -0.026 | 0.059 | -0.116 | -0.098 | -0.133 | -0.004 | -0.052 | 0.011 | -0.134 | 0.054 |
| SRI (UniProt P30626) | -0.061 | 0.082 | 0.159 | -0.139 | 0.212 | -0.03 | 0.106 | 0.066 | -0.032 | 0.353 (active) | -0.001 | 0.062 | 0.017 | 0.001 | 0.04 | -0.036 | 0.113 | 0.328 | -0.072 | 0.01 |
| TBCD (UniProt Q9BTW9) | -0.069 | 0.001 | 0.061 | -0.034 | 0.058 | -0.104 | 0.041 | 0.009 | 0.004 | -0.032 | -0.064 | 0.029 | -0.101 | -0.078 | -0.086 | -0.025 | 0.007 | 0.025 | -0.038 | -0.039 |
| TJP1 (UniProt Q07157) | 0.004 | -0.016 | 0.044 | -0.06 | 0.076 | -0.124 | 0.064 | 0.061 | -0.01 | 0.026 | -0.061 | 0.008 | 0.024 | -0.199 | -0.092 | -0.037 | -0.028 | -0.02 | -0.025 | 0.073 |
